Test results: PubChem BioAssay (Tox21)
Results filed as inconclusive are left out. Entries that show only a call come without a potency. A number with no mark means an inactive call. The source made the active and inactive calls. Calls come from the whole dose curve.

target: Thyrotropin receptor (Homo sapiens) (UniProt P16473); experiment: qHTS assay to identify small molecule antagonists of the thyroid stimulating hormone receptor (TSHR) signaling pathway (AID 1259385); conditions: TSHR-HEK293 cAMP HTRF, TSH-stimulated antagonist mode; series mostly up to 92.4 µM; note: nearly all actives have a fitted effect of over 20% in size
Procedure, shortened: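 Antagonist mode: compound-treated TSHR-expressing HEK293 cells were stimulated with 1.5 ng/mL TSH (final) in presence of Ro20-1724 for 30 min at RT. HTRF cAMP detection after 1 h; each compound tested at 15 concentrations, triplicate.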
Potency is the fitted concentration of half-maximal effect.

Thyrotropin receptor (Homo sapiens), sequence (P16473 whole entry, looked up): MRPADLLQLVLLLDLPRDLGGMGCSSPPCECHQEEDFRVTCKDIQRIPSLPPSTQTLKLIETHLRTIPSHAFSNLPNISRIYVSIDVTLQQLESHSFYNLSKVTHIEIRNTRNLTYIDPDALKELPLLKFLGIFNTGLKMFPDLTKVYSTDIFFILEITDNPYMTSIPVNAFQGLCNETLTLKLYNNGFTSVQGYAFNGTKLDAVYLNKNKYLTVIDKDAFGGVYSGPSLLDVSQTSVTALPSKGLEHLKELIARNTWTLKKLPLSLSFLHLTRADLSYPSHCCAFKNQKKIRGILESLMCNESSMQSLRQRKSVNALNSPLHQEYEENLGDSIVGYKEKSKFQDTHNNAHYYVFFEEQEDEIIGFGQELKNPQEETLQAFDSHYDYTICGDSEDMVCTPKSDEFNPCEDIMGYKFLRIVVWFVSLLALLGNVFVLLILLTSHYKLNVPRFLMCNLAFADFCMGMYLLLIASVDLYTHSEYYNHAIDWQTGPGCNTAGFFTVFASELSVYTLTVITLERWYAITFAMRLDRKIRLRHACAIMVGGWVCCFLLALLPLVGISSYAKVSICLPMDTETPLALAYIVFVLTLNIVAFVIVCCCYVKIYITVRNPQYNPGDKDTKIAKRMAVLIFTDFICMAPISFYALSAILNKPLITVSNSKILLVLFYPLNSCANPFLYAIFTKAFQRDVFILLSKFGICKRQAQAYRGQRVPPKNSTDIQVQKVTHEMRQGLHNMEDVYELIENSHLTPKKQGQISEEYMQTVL

Row | SMILES | Potency | activity change, negative = inhibition
1 | CCOC(=O)C1CC(=O)C(=C(O)C2CC2)C(=O)C1 (stereo unspecified) | inactive | 
2 | Cc1ccc([N+](=O)[O-])cc1Cl | inactive | 
3 | O=C(CCCl)NCc1ccccc1 | inactive | 
4 | Cc1ccc(C)c(N)c1 | inactive | 
5 | CCc1cc2cc(OC)c(OC)cc2c(Cc2ccccc2)n1 | inactive | 
6 | NS(=O)(=O)c1cc(-c2nn[nH]n2)c(NCc2cccs2)cc1Cl | inactive | 
7 | Cc1ccc([N+](=O)[O-])c(N)c1 | inactive | 
8 | CN(C)C(=O)NC1(c2ccccc2)CCN(CCC[C@]2(c3ccc(Cl)c(Cl)c3)CCCN(C(=O)c3ccccc3)C2)CC1 |  | -0.429% [at 19 µM]
9 | CC1=C2[C@H](/C=C(\C)C(=O)O)CC[C@@H](C)[C@H]2CC1 | inactive | 
10 | COC(=O)N[C@H](C(=O)N[C@@H](Cc1ccccc1)[C@@H](O)CN(Cc1ccc(-c2ccccn2)cc1)NC(=O)[C@@H](NC(=O)OC)C(C)(C)C)C(C)(C)C | inactive | 
11 | CCCCCOc1ccc(C2SC(=O)NC2=O)cc1OCC (stereo unspecified) | inactive | 
12 | C=CCCC=C | inactive | 
13 | C=CCCCCCCCCO | inactive | 
14 | O=c1[nH]c(=O)n([C@H]2C[C@H](O)[C@@H](CO)O2)cc1C(F)(F)F | inactive | 
15 | FC(F)(F)C(Cl)(Cl)Cl | inactive | 
16 | CC1=CC(=O)CC(C)(C)C1=O | inactive | 

Row | SMILES | Potency | activity change, negative = inhibition
17 | O=S(=O)(O)C(F)(F)F | inactive | 
18 | Cc1c(-c2ccccc2)oc2c(C(=O)OCCN3CCCCC3)cccc2c1=O | 23.7 µM (active) | 
19 | CCN(CC)CC1CCCCN1CC(=O)N1c2ccccc2C(=O)Nc2cccnc21 (stereo unspecified) | inactive | 
20 | CC(C)O | inactive | 
21 | CCC1(C)NC(=O)NC1=O (stereo unspecified) | inactive | 
22 | Cc1cn([C@@H]2O[C@H](CO)[C@@H](O)[C@@H]2F)c(=O)[nH]c1=O | inactive | 
23 | CC[C@H]1CC[C@H](NCc2cc3c(cc2OC)[C@H]2C[C@H]2C(=O)N3C)[C@H](c2ccccc2)N1 | inactive | 
24 | O=C(O)c1ccccc1Nc1cc(Cl)ccc1C(=O)O |  | 2.68% [at 19 µM]
25 | COC(=O)/C=C(/C)N | inactive | 
26 | CCCCCCn1c(=O)c2c(ncn2C)n(C)c1=O | inactive | 
27 | Cc1ncc(CO)c(CN)c1O | inactive | 
28 | O=C1Nc2ccc([N+](=O)[O-])cc2C1=O | inactive | 
29 | CCCCCCCCCC#N | inactive | 
30 | COc1ccccc1N1CCN(CCCNc2cc(=O)n(C)c(=O)n2C)CC1 | inactive | 
31 | CC(Oc1c(Cl)cccc1Cl)C1=NCCN1 (stereo unspecified) | inactive | 
